# Laboratory results reported in PubChem BioAssay AID504850 (National Center for Advancing Translational Sciences (NCATS), 2011).
# In all, about 2,300 compounds went through this assay and about 1,200 (52%) were called active. About 34% were inconclusive and are not listed. Calls come from the whole dose curve; as a rule, active = well fitted inhibition curve with a large enough effect; inconclusive = small, poorly fitted or top-dose-only effect, or effect the other way; inactive = no such curve, though single readings can be large or run the other way. The set was probably picked from earlier hits. This is one part of the list.
# Experiment: Confirmation screen for delayed death inhibitors of the malarial parasite plastid, 48 hour incubation; note: nearly all actives have a fitted effect of over 65% in size
# Conditions: P. falciparum-infected erythrocytes, luciferase growth; series mostly up to 28.7 µM; activity change, negative = inhibition: at the top concentration
# How it was run: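 Single-generation (48 h, 37 C) exposure of integrated firefly luciferase-reporter P. falciparum in red cells, 0.1% parasitemia at 2% hematocrit, Albumax-supplemented RPMI. Falling luciferase signal marks parasite growth inhibition.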
# % is set by controls: 0 for no effect and ±100 for the full control effect; potency is the fitted concentration of half-maximal effect.
SMILES,Potency,"activity change, negative = inhibition"
O=C(c1cccs1)N1N=C(c2ccccc2)CC1c1ccccc1O (stereo not given),3.55 µM (active),
Cc1cccc(N(Cc2ccccc2)C(=O)CSC(C)C(=O)Nc2cc(C)on2)c1 (stereo not given),11.2 µM (active),
CC(C)n1nc(C(=O)Nc2cccc(S(=O)(=O)NCc3ccco3)c2)c2ccccc2c1=O,11.2 µM (active),
CCC(=O)Nc1cccc(C(=O)/C=C/c2cc(Br)ccc2OC)c1,10 µM (active),
O=C1NC(=S)S/C1=C\C=C\c1ccc([N+](=O)[O-])o1,1.78 µM (active),
CCC1S/C(=N/N=C/c2ccco2)N(Cc2ccccc2C)C1=O (stereo not given),11.2 µM (active),
COc1ccc(C)cc1NC(=O)C(Sc1nnc(Nc2cc(C)ccc2OC)s1)c1ccccc1 (stereo not given),14.1 µM (active),
Cc1onc(-c2ccccc2Cl)c1C(=O)N1CC(C)CC(C)C1 (stereo not given),,-22.2% (inactive)
CCCCNc1nc2sc3c(c2c(=O)n1-c1cccc(Cl)c1)CCN(C)C3,3.55 µM (active),
COc1cc2c(O)c3c(c(-c4ccc5c(c4)OCO5)c2cc1OC)C(=O)OC3,10 µM (active),
C=CCc1cccc(CNc2ccc(Br)cc2)c1O,3.98 µM (active),
Cc1cc(C)c(OCC(O)CNC(C)(C)C)c(C)c1 (stereo not given),11.2 µM (active),
NC(=O)CC(NC(=O)Cc1ccc(Br)cc1)c1ccc(NC2CC3CCC2C3)c([N+](=O)[O-])c1 (stereo not given),15.8 µM (active),
O=C(CCl)N1CCN(CC(=O)N2CCCC2)CC1,15.8 µM (active),
COc1cccc(CN2CCN(c3nc4nonc4nc3N3CCCCC3)CC2=O)c1,10 µM (active),
CC(=O)c1c(C)[nH]c(C(=O)COC(=O)COc2ccccc2F)c1C,,-4.9% (inactive)
COc1ccc(CNC(=O)C[C@H]2C(=O)N(C3CCCCC3)C[C@@H]2Cc2ccccc2)cc1,11.2 µM (active),
Cc1c(CCO)sc[n+]1CC(=O)OCCC12CC3CC(CC(C3)C1)C2,8.91 µM (active),
CCOC(=O)c1c(-c2ccc(-c3ccccc3)cc2)csc1NC(=O)c1cccc(N2C(=O)CCC2=O)c1,5.01 µM (active),
Cc1cc2[nH]c(=O)c(=O)[nH]c2cc1S(=O)(=O)NC1CCCCC1C (stereo not given),,-18% (inactive)
CCN(Cc1ccccc1)C(=O)CSc1ncn[nH]1,,-18.7% (inactive)
CCN(CC)Cc1cc2[nH]c3c4ccc(Cl)cc4ncc3c2cc1OC,0.178 µM (active),
COc1ccc(C2c3c(ncn(CCN4CCOCC4)c3=N)Oc3ccc4ccccc4c32)cc1OC (stereo not given),4.47 µM (active),
CC(C)NC(=O)NC(=O)COC(=O)c1ccccc1Oc1ccccc1,,-39.6% (inactive)
Cc1ccccc1C(=O)Nc1ccc2c(c1)CCCN2C(=O)c1cccs1,12.6 µM (active),
